{"source": "the antibiotic and cytotoxicity screens of Wong et al. (2023)", "note": "The campaign covered roughly 39,000 compounds. About 1,500 (3.8%) were called active. Only a selection was taken, and actives are over-represented in it overall."}
{"test_system": "HSkMC (human skeletal muscle cells)", "assay": "cytotoxicity call (relative viability < 0.9)", "conditions": "10 µM"}
{"smiles": "C[C@H]1CN([C@@H](C)CO)C(=O)c2cccc(NC(=O)Nc3ccc4c(c3)OCO4)c2O[C@H]1CN(C)Cc1ccc(Oc2ccccc2)cc1", "cytotoxicity call": "inactive"}
{"smiles": "C[C@H](CO)N1C[C@H](C)[C@H](CN(C)Cc2ccncc2)Oc2ccc(NC(=O)Nc3cccc4ccccc34)cc2CC1=O", "cytotoxicity call": "active"}
{"smiles": "C[C@H](CO)N1C[C@H](C)[C@@H](CN(C)Cc2ccc(C(F)(F)F)cc2)Oc2ccc(NS(=O)(=O)c3ccc(Cl)cc3)cc2CC1=O", "cytotoxicity call": "inactive"}
{"smiles": "COc1ccccc1CNC(=O)C[C@@H]1C[C@H]2c3cc(NC(=O)c4ccc5c(c4)OCO5)ccc3O[C@H]2[C@H](CO)O1", "cytotoxicity call": "active"}
{"smiles": "C[C@H](CO)N1C[C@H](C)[C@H](CN(C)Cc2ccc(C(F)(F)F)cc2)Oc2ccc(NC(=O)Nc3ccccc3)cc2CC1=O", "cytotoxicity call": "active"}
{"smiles": "COc1ccc(CN(C)C[C@@H]2Oc3ccc(NC(=O)Nc4ccc(C(F)(F)F)cc4)cc3C(=O)N([C@@H](C)CO)C[C@@H]2C)cc1", "cytotoxicity call": "active"}
{"smiles": "COc1ccccc1S(=O)(=O)N1C[C@H](O)COC[C@H]2O[C@@H](CC(=O)O)CC[C@@H]21", "cytotoxicity call": "inactive"}
{"smiles": "C[C@@H]1CN([C@@H](C)CO)C(=O)c2cc(NS(C)(=O)=O)ccc2O[C@@H]1CN(C)S(=O)(=O)c1ccccc1", "cytotoxicity call": "inactive"}
{"smiles": "C[C@@H]1CCCCO[C@@H](CN(C)Cc2ccc(C(F)(F)F)cc2)[C@H](C)CN([C@H](C)CO)C(=O)c2cc(NC(=O)Nc3ccc(C(F)(F)F)cc3)ccc2O1", "cytotoxicity call": "inactive"}
{"smiles": "C[C@@H]1CN([C@H](C)CO)C(=O)c2cccc(NC(=O)c3nc4ccccc4s3)c2O[C@H]1CN(C)Cc1ccc(C(F)(F)F)cc1", "cytotoxicity call": "active"}
{"smiles": "CCOC(=O)c1ccc(O)cc1", "cytotoxicity call": "inactive"}
{"smiles": "C=CCN1C(=O)[C@@]2(O[C@@H](CCO)[C@H]([Si](C)(C)c3ccc(OC)cc3)[C@H]2C)c2cc(N3C(=O)c4cccc5cccc3c45)ccc21", "cytotoxicity call": "active"}
{"smiles": "C[C@@H]1CN([C@@H](C)CO)C(=O)Cc2cc(NC(=O)Nc3ccc(F)cc3)ccc2O[C@@H]1CN(C)C(=O)Nc1ccc(C(F)(F)F)cc1", "cytotoxicity call": "inactive"}
{"smiles": "C[C@@H]1CCCCO[C@H](CN(C)C(=O)C2CCCCC2)[C@H](C)CN([C@H](C)CO)C(=O)c2cc(NC(=O)Cc3ccccc3)ccc2O1", "cytotoxicity call": "inactive"}
{"smiles": "C[C@@H]1CN([C@H](C)CO)C(=O)Cc2cc(NS(=O)(=O)c3ccc(Cl)cc3)ccc2O[C@@H]1CN(C)C(=O)Nc1cccc2ccccc12", "cytotoxicity call": "inactive"}
{"smiles": "COc1ccc(S(=O)(=O)N(C)C[C@@H]2OCCCC[C@H](C)Oc3ccc(NS(=O)(=O)c4cn(C)cn4)cc3C(=O)N([C@H](C)CO)C[C@@H]2C)cc1", "cytotoxicity call": "inactive"}
{"smiles": "C[C@H]1CN([C@@H](C)CO)C(=O)c2c(c3ccccc3n2C)-c2ccccc2CO[C@@H]1CN(C)Cc1cccc2c1OCCCO2", "cytotoxicity call": "inactive"}
{"smiles": "Cc1ccc(-c2nn[nH]n2)n1C", "cytotoxicity call": "inactive"}
{"smiles": "O=C(Nc1ccc(Cl)cc1C(=O)c1ccc(Cl)cc1)c1cc(Br)ccc1NS(=O)(=O)c1ccc(Cl)cc1", "cytotoxicity call": "inactive"}
{"smiles": "C[C@H]1CN([C@@H](C)CO)C(=O)Cc2cc(NC(=O)c3ccncc3)ccc2O[C@H]1CN(C)S(=O)(=O)c1ccc(F)cc1", "cytotoxicity call": "inactive"}
{"smiles": "CC[C@@H](C)NCCCCOc1ccc(Cl)cc1C(C)(C)C", "cytotoxicity call": "active"}
{"smiles": "C[C@@H]1CCCCO[C@H](CN(C)S(=O)(=O)c2ccc(Cl)cc2)[C@@H](C)CN([C@H](C)CO)C(=O)c2cc(NC(=O)Nc3ccc(C(F)(F)F)cc3)ccc2O1", "cytotoxicity call": "active"}
{"smiles": "CC(C)NC(=O)N(C)C[C@@H]1Oc2ccc(NC(=O)C3CCCCC3)cc2C(=O)N([C@H](C)CO)C[C@@H]1C", "cytotoxicity call": "inactive"}
{"smiles": "COc1ccc(S(=O)(=O)Nc2ccc3c(c2)C(=O)N([C@H](C)CO)C[C@@H](C)[C@H](CN(C)C(=O)Nc2ccc4c(c2)OCO4)OCCCC[C@@H](C)O3)cc1", "cytotoxicity call": "inactive"}
{"smiles": "C[C@@H]1CN([C@@H](C)CO)C(=O)c2cc(NC(=O)C3CCCCC3)ccc2O[C@@H](C)CCCCO[C@@H]1CN(C)C(=O)Nc1cccc2ccccc12", "cytotoxicity call": "inactive"}
{"smiles": "C[C@@H]1CN([C@@H](C)CO)C(=O)c2cc(NC(=O)Nc3ccccc3)ccc2O[C@H]1CN(C)Cc1ccc(Oc2ccccc2)cc1", "cytotoxicity call": "inactive"}
{"smiles": "CC(C)NC(=O)N(C)C[C@@H]1Oc2ccc(NC(=O)C3CCCCC3)cc2C(=O)N([C@@H](C)CO)C[C@H]1C", "cytotoxicity call": "inactive"}
{"smiles": "C[C@H]1CCCCO[C@H](CN(C)C(=O)Nc2ccc(C(F)(F)F)cc2)[C@@H](C)CN([C@@H](C)CO)C(=O)c2cc(NS(C)(=O)=O)ccc2O1", "cytotoxicity call": "inactive"}
{"smiles": "COC(=O)[C@@H](NC(=O)Cn1cc(COc2ccccc2/C=C(C)/C=C/C(=O)NO)nn1)c1ccccc1", "cytotoxicity call": "inactive"}
{"smiles": "C[C@H]1CN([C@@H](C)CO)C(=O)Cc2cc(NS(=O)(=O)c3ccc(Cl)cc3)ccc2O[C@@H]1CN(C)Cc1ccc(Oc2ccccc2)cc1", "cytotoxicity call": "active"}
{"smiles": "CC(C)(N)CO.Cn1c(=O)c2[nH]c(Br)nc2n(C)c1=O", "cytotoxicity call": "inactive"}
{"smiles": "COc1ccc(S(=O)(=O)Nc2ccc3c(c2)C(=O)N([C@@H](C)CO)C[C@H](C)[C@H](CN(C)Cc2ccncc2)O3)cc1", "cytotoxicity call": "inactive"}
{"smiles": "C[C@@H]1CN([C@@H](C)CO)C(=O)c2cc(NC(=O)CCC(F)(F)F)ccc2O[C@H]1CN(C)C(=O)Nc1cccc2ccccc12", "cytotoxicity call": "inactive"}
{"smiles": "C[C@H](CO)N1C[C@H](C)[C@H](CN(C)Cc2ccc(Oc3ccccc3)cc2)Oc2ccc(NC(=O)NC3CCCCC3)cc2C1=O", "cytotoxicity call": "inactive"}
{"smiles": "C[C@@H]1CN([C@H](C)CO)C(=O)c2cccc(NS(=O)(=O)c3ccc(F)cc3)c2O[C@@H]1CN(C)C(=O)Nc1cccc2ccccc12", "cytotoxicity call": "inactive"}
{"smiles": "C=CCC[C@@H](Cc1ccc(F)cc1)C(=O)O[C@@H](CNC(=O)[C@@H](CC=C)CC(=O)N[C@H](CO)Cc1ccccc1)c1ccccc1", "cytotoxicity call": "inactive"}
{"smiles": "COC(=O)c1c(CC[C@@H](CO)NC(=O)N[C@@H](Cc2ccccc2)Cn2cc(-c3ccccn3)nn2)oc(C(=O)N2CCOCC2)c1C(=O)OC", "cytotoxicity call": "inactive"}
{"smiles": "CC(=O)N1[C@@H](CO)[C@H](c2ccccc2)[C@@H]1CNC(=O)CN1CCOCC1", "cytotoxicity call": "inactive"}
{"smiles": "C[C@@H]1CN([C@@H](C)CO)C(=O)c2cccc(NC(=O)c3cnccn3)c2O[C@@H]1CN(C)S(=O)(=O)c1ccc(Cl)cc1", "cytotoxicity call": "inactive"}
{"smiles": "CCCCCCCCCCCCCCCC(=O)OC[C@H](NC(=O)C(Cl)Cl)[C@H](O)c1ccc([N+](=O)[O-])cc1", "cytotoxicity call": "inactive"}
{"smiles": "C[C@@H]1CN([C@@H](C)CO)C(=O)c2cc(NC(=O)Nc3cccc4ccccc34)ccc2O[C@@H]1CN(C)Cc1ccc(Oc2ccccc2)cc1", "cytotoxicity call": "active"}
{"smiles": "C[C@H](CO)N1C[C@H](C)[C@H](CN(C)Cc2ccc(Oc3ccccc3)cc2)Oc2ccc(NS(=O)(=O)c3ccc(Cl)cc3)cc2C1=O", "cytotoxicity call": "inactive"}
{"smiles": "NC(=O)[C@H]1CCCCN1", "cytotoxicity call": "inactive"}
{"smiles": "COc1ccc(NC(=O)N(C)C[C@H]2OCCCC[C@H](C)Oc3ccc(NS(=O)(=O)c4ccc(C)cc4)cc3C(=O)N([C@@H](C)CO)C[C@H]2C)cc1", "cytotoxicity call": "inactive"}
{"smiles": "O=C(C[C@H]1CC[C@@H](NC(=O)Cc2ccccn2)[C@@H](CO)O1)NCCCN1CCOCC1", "cytotoxicity call": "inactive"}
{"smiles": "C[C@@H]1CN([C@H](C)CO)C(=O)Cc2cc(NC(=O)Nc3ccc(C(F)(F)F)cc3)ccc2O[C@@H]1CN(C)C(=O)Nc1ccc(C(F)(F)F)cc1", "cytotoxicity call": "active"}
{"smiles": "CCOC(=O)[C@H]1C/C=C/C[C@H](C(=O)OCC)C(=O)O[C@H]2[C@@H](OC)O[C@H](COC(=O)NCCCCCC(=O)NO)[C@@H](OC(=O)Nc3ccccc3)[C@@H]2OC1=O", "cytotoxicity call": "inactive"}
{"smiles": "C=CCC[C@H](Cc1ccc(F)cc1)C(=O)OC[C@H]1CCCN1C(=O)[C@H](CC=C)CC(=O)N(CCO)Cc1ccccc1", "cytotoxicity call": "inactive"}
{"smiles": "C[C@@H]1CCCCO[C@H](CN(C)Cc2ccc(C(=O)O)cc2)[C@H](C)CN([C@H](C)CO)C(=O)c2cc(NC(=O)Nc3cccc4ccccc34)ccc2O1", "cytotoxicity call": "inactive"}
{"smiles": "C[C@H]1CN([C@@H](C)CO)C(=O)Cc2cc(NC(=O)Nc3cccc4ccccc34)ccc2O[C@H]1CN(C)C(=O)Nc1ccccc1", "cytotoxicity call": "inactive"}
{"smiles": "Cc1ccc(S(=O)(=O)Nc2ccc3c(c2)C(=O)N([C@H](C)CO)C[C@H](C)[C@H](CN(C)CC2CCCCC2)OCCCC[C@H](C)O3)cc1", "cytotoxicity call": "active"}
{"smiles": "Cc1nnc(=O)[nH]c1NNc1ccccc1", "cytotoxicity call": "inactive"}
{"smiles": "C[C@H](CO)N1C[C@H](C)[C@H](CN(C)Cc2ccc(C(F)(F)F)cc2)Oc2ccc(NC(=O)Nc3ccc4c(c3)OCO4)cc2C1=O", "cytotoxicity call": "inactive"}
{"smiles": "CO[C@@H]1CN(C)C(=O)c2ccc(NS(=O)(=O)c3cn(C)cn3)cc2OC[C@H](C)N(Cc2cccc(F)c2)C[C@@H]1C", "cytotoxicity call": "inactive"}
{"smiles": "C[C@H]1CN([C@@H](C)CO)C(=O)c2cc(C#Cc3ccccc3F)cnc2O[C@@H]1CN(C)S(=O)(=O)c1ccccc1F", "cytotoxicity call": "inactive"}
{"smiles": "CC(C)NC(=O)Nc1ccc2c(c1)CC(=O)N([C@@H](C)CO)C[C@H](C)[C@H](CN(C)Cc1ccc(-c3ccccc3)cc1)O2", "cytotoxicity call": "inactive"}
{"smiles": "CN[C@H]1CC[C@@H](c2ccc(Cl)c(Cl)c2)c2ccccc21", "cytotoxicity call": "inactive"}
{"smiles": "CC1(C)[C@@H](OC(=O)CCC(=O)O)CC[C@]2(C)[C@H]3C(=O)C=C4[C@@H]5C[C@@](C)(C(=O)O)CC[C@]5(C)CC[C@@]4(C)[C@]3(C)CC[C@@H]12", "cytotoxicity call": "inactive"}
{"smiles": "Cc1noc(C)c1NC(=O)N(C)C[C@H]1Oc2ncc(C#CCN(C)C)cc2C(=O)N([C@H](C)CO)C[C@H]1C", "cytotoxicity call": "inactive"}
{"smiles": "CN1C(=O)c2cc(NC(=O)C3CCCC3)ccc2OC[C@@H]2O[C@H](CC(=O)NCCc3ccncc3)CC[C@@H]21", "cytotoxicity call": "inactive"}
{"smiles": "COc1ccccc1-c1cnc2c(c1)C(=O)N([C@@H](C)CO)C[C@H](C)[C@H](CN(C)C(=O)c1cccnc1)O2", "cytotoxicity call": "inactive"}
